Results filed as inconclusive are left out. Values without a mark were called inactive. Calls of active or inactive are those of the source. The call rests on the fitted dose curve; in most records, active means well fitted curve in the direction sought with a large enough effect; inconclusive means small, poorly fitted or top-dose-only effect, or another doubt; inactive means no such curve, though single readings can be large; an effect the other way counts as inactive or inconclusive.
Tests used:
[1] = target: Cellular tumor antigen p53 (Homo sapiens) (UniProt P04637); assay: Primary qHTS for small molecule compounds that upregulate eGFP-tagged delta133p53alpha (in N-terminal) cells. (AID 2060322); settings: NCI-H358 eGFP-delta133p53alpha fluorescence, 24 h; activation: hits give high values; further: nearly all actives have a fitted effect of over 75% in size;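 on activation: 0% = DMSO vehicle and 100% = reference activator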
Chain of Cellular tumor antigen p53 (Homo sapiens) (P04637 whole entry, looked up): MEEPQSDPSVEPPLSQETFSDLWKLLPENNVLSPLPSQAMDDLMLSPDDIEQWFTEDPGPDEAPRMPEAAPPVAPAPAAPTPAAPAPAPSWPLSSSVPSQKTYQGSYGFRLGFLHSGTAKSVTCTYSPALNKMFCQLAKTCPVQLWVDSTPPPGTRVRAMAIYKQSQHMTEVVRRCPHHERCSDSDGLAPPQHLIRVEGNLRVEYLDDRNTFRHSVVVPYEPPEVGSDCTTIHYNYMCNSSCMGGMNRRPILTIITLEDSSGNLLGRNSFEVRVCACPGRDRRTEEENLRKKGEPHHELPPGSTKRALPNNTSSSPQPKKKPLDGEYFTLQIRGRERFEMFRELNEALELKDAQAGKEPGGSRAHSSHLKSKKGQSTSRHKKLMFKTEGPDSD
Method in brief: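 NCI-H358 cells pre-induced 24 h with 10 ng/ml doxycycline to express N-terminal eGFP-delta133p53alpha, then dosed 24 h at 37C without doxycycline; fixed, Hoechst-stained, GFP intensity by laser scanning cytometry, normalized to DMSO (0%) and 57.5 uM 5-azacytidine (100%).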

[2] = BET inhibitor-based combinations targeting novel dependencies in MECOM-rearranged (r) AML: SET-2 cell line (AID 2202231); settings: SET-2 AML cells viability, CellTiter-Glo luminescence, 48 h; viability: hits give low values, concentration not given here; further: nearly all actives have a fitted effect of over 35% in size;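 on viability: plate controls were DMSO treated cells for no effect and wells without cells for full effect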
Method in brief: (§1)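 Viability of cells (500 per well) is scored by luminescent CellTiter-Glo at 48 hr post-dosing. Eleven-point titrations are normalized to DMSO and empty controls and reduced to AUC values.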

[3] = BET inhibitor-based combinations targeting novel dependencies in MECOM-rearranged (r) AML: OCI-AML3 cell line (AID 2202232); settings: CellTiter-Glo luminescence, 48 h; Potency: OCI-AML3 viability; series mostly up to 46 µM; further: nearly all actives have a fitted effect of over 35% in size
Method in brief: as §1

[4] = BET inhibitor-based combinations targeting novel dependencies in MECOM-rearranged (r) AML: MV-4-11 cell line (AID 2202233); settings: MV-4-11 AML viability, CellTiter-Glo luminescence, 48 h; series mostly up to 46 µM; further: nearly all actives have a fitted effect of over 45% in size
Method in brief: (§2)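 Using pin-tool transfer, drugs were added in 11 doses to cells (500/well), incubated 48 hr, and assessed with CellTiter-Glo. Z-AUC is a mean-centring transformation applied separately to each screened line.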

[5] = BET inhibitor-based combinations targeting novel dependencies in MECOM-rearranged (r) AML: HNT-34 cell line (AID 2202234); settings: HNT-34 AML viability, CellTiter-Glo luminescence, 48 h; series mostly up to 46 µM; further: nearly all actives have a fitted effect of over 35% in size
Method in brief: as §2

[6] = BET inhibitor-based combinations targeting novel dependencies in MECOM-rearranged (r) AML: UCSD-AML1 cell line (AID 2202235); settings: UCSD-AML1 AML cells viability, CellTiter-Glo, 48 h; series mostly up to 46 µM; further: nearly all actives have a fitted effect of over 40% in size
Method in brief: as §2

[7] = BET inhibitor-based combinations targeting novel dependencies in MECOM-rearranged (r) AML: AML-191 cell line (AID 2202236; further: nearly all actives have a fitted effect of over 35% in size); settings: AML-191 viability, CellTiter-Glo luminescence, 48 h; series mostly up to 46 µM
Method in brief: as §1

[8] = BET inhibitor-based combinations targeting novel dependencies in MECOM-rearranged (r) AML: AML-194 cell line (AID 2202237; further: nearly all actives have a fitted effect of over 40% in size); settings: AML-194 (MECOM-r AML) viability, CellTiter-Glo, 48 h; series mostly up to 46 µM
Method in brief: as §1
Potency means the concentration at half of the fitted maximal effect.

| Structure (SMILES) | Potency [1] | Potency [2] | Potency [3] | Potency [4] | Potency [5] | Potency [6] | Potency [7] | Potency [8] | activation [1] | viability [2] |
| --- | --- | --- | --- | --- | --- | --- | --- | --- | --- | --- |
| O=C(NC1CCNCC1)c1[nH]ncc1NC(=O)c1c(Cl)cccc1Cl | 685 nM (active) | 11800 nM (active) | 1050 nM (active) | 662 nM (active) | 1050 nM (active) | 1320 nM (active) | 2090 nM (active) | 2630 nM (active) | – | – |
| CCCCCN=C(N)N/N=C/c1c[nH]c2ccc(OC)cc12 | – | 23500 nM (active) | 8330 nM (active) | 8330 nM (active) | 9340 nM (active) | 16600 nM (active) | 18600 nM (active) | 20900 nM (active) | 9.6% | – |
| O=C(O)C(=O)Nc1cccc(-c2nn[nH]n2)c1 | – | – | inactive | inactive | inactive | inactive | inactive | inactive | -3.95% | 121% |
| CC(C)(C#N)c1cc(Cn2cncn2)cc(C(C)(C)C#N)c1 | – | – | inactive | inactive | inactive | inactive | inactive | inactive | 2.42% | 107% |
| CC(C)[C@H](O)C(=O)N[C@@H](C)C(=O)N[C@@H]1C(=O)N(C)CCc2ccccc21 | – | – | inactive | inactive | inactive | inactive | inactive | inactive | 28.1% | 117% |
| C[C@@H]1CN(c2c(F)c(N)c3c(=O)c(C(=O)O)cn(C4CC4)c3c2F)C[C@H](C)N1 | – | – | inactive | inactive | inactive | inactive | inactive | inactive | 22.7% | 102% |
| O=C(/C=C\n1cnc(-c2cc(C(F)(F)F)cc(C(F)(F)F)c2)n1)NNc1cnccn1 | – | 742 nM (active) | 1180 nM (active) | 525 nM (active) | 934 nM (active) | 372 nM (active) | 468 nM (active) | 372 nM (active) | 24.8% | – |
| COc1ccc(S(=O)(=O)Nc2cc(-c3c(O)ccc4ccccc34)c(O)c3ccccc23)cc1 | – | 11800 nM (active) | 2630 nM (active) | 833 nM (active) | 1660 nM (active) | 3720 nM (active) | 1860 nM (active) | 1660 nM (active) | 23.1% | – |
